# Assay outcomes as filed in PubChem.
# TDP-43 yeast inh: TDP-43 toxicity inhibition in yeast. 410,000 tested, 1.8% active. Potency, µM (top dose mostly 46.1 µM), without a hit: at the highest dose growth rescue (activation), usual class: activators. TDP-43 expressing yeast growth rescue, BacTiter-Glo, 24 h. AID 652104; further: % of control where 0% means no effect; nearly all actives have a fitted effect of over 50% in size
#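 Luminescence from BacTiter-Glo reports growth of TDP-43-expressing yeast after 24 hr at 30 deg C with compound. Cells were raffinose-pregrown to mid-log, then seeded in galactose medium at OD600=0.02.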
# Abeta rescue: A-beta toxicity reversal in yeast; 410,000 tested, 0.063% active; Potency, µM (series often up to 46.1 µM), most hits filed as activators; yeast expressing A-beta42, growth rescue, OD600, 48 h; response scale: 0% DMSO, 100% iron-clioquinol control; further: nearly all actives have a fitted effect of over 55% in size
#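 Growth rescue measured by 600 nm absorbance after 48 h yeast culture at 30 C with compound. Values normalized between DMSO and an equimolar ferric chloride plus clioquinol control.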
# aSyn rescue: alpha-synuclein toxicity inhibition in yeast | Yeast expressing alpha-synuclein, growth rescue, BacTiter-Glo, 24 h | Potency, µM (top dose mostly 46.1 µM), inactives show at the top dose growth rescue (activation), usual class: activators | 370,000 tested, 0.14% active; further: % of control where 0% means no effect; nearly all actives have a fitted effect of over 65% in size
#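 Readout is rescue of growth in alpha-synuclein-expressing yeast, so inhibitors of toxicity appear as activators. Growth after 24 hr at 30 deg C in galactose medium is quantified by luminescence.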
# FUS yeast rescue: rescues growth of FUS-expressing yeast; S. cerevisiae FUS-expressing, growth rescue, OD600, 24 h; 390,000 tested, 0.24% active; Potency, µM (doses to about 76.6 µM), most hits filed as activators; AID 1347120;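 further: plate controls were DMSO vehicle for no effect and reference control for full effect; nearly all actives have a fitted effect of over 55% in size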
#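 Restored growth of FUS-toxic S. cerevisiae, read as 600 nm absorbance after 24 h at 30C in galactose medium (starting OD 0.005). Controls CP55940 and DMSO.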
# * marks the source's active call; other numbers are inactive results; i = inactive; ? = inconclusive; . = no result given; ! = a repeat was not active; [ ] = remark or other dose. Most compounds without a hit are left out; they make up all but 2.1% or so of the library. The call rests on the fitted dose curve; in most records, active means well fitted curve in the direction sought with a large enough effect; inconclusive means small, poorly fitted or top-dose-only effect, or another doubt; inactive means no such curve, though single readings can be large; an effect the other way counts as inactive or inconclusive. Potency means the concentration at half of the fitted maximal effect.
SMILES,TDP-43 yeast inh,Abeta rescue,aSyn rescue,FUS yeast rescue
COC(=O)CN1CCN(C(=O)c2nocc2C)CC1,.,.,.,i
CCc1ccc(/C=C2\SC(=S)N(CCCC(=O)N(CCO)c3ccccc3)C2=O)cc1,35.5µM*,i,19.8%,22.4µM*
Cc1ccc(C2=NS(=O)(=O)N(C)C(C(=O)Nc3ccc(F)cc3F)=C2)cc1,5.7%,i,6.3%,i
CCOc1ccc(C2C=C(c3ccc(C)cc3)Nc3nnnn32)cc1 (configuration not stated),22.4µM*,i,-32.4%,?
N#CC(=C1C=CC(=NO)C(Cl)=C1)c1ccccc1,7.08µM*,i,-10.3%,i
Fc1cc(Br)ccc1NC(=S)Nc1ccccc1,?,i,-8.1%,.
COC(=O)c1cc(NC(=O)Cn2nc(-c3ccccc3)c3c(c2=O)CCCC3)cc(C(=O)OC)c1,18.8%,i,.,i
CC(C)(C)c1ccc(C2=NC(C)(C)N(CC(=O)Nc3ccc(F)c(F)c3)C2=O)cc1,10.8%,i,.,i
Cc1ccc(COC[C@H](CC(C)C)N2CCN(C(=O)c3cccc(C(F)(F)F)c3)CCC2=O)cc1,15.8µM*,i,11.7%,4.47µM*
COc1cc2nc(N3CCCCC3)nc(NC3CCN(Cc4ccccc4)CC3)c2cc1OC,.,.,-2.4%,.
O=C(NCC1CCCO1)C(c1cccs1)N(Cc1cccs1)C(=O)c1ccc(-c2ccccc2)[nH]1 (configuration not stated),8.7%,i,-3.6%,35.5µM*
CCCCN(CC)C(=O)c1cc2c(=O)n3cccc(C)c3nc2s1,35.5µM*,i,-1.8%,i
COc1ccc(-c2nc(CNS(=O)(=O)c3ccc(C)cc3)cs2)cc1,2.6%,i,.,i
Cc1cc(SCC(=O)N2CCN(C(=O)c3ccco3)CC2)c(C)cc1Br,25.1µM*,i,-6.0%[1.84 µM],i
CN(C1CCCCC1)S(=O)(=O)c1cccc(C(=O)Nc2ccccn2)c1,17.8µM*,i,6.5%,i
O=C(Cn1nc(-c2ccccc2)ccc1=O)Nc1ccc(N2CCN(C(=O)c3cccs3)CC2)cc1,4.0%,i,-3.5%,8.91µM*
N/C(=N\OC(=O)c1ccc(Br)cc1)c1ccccc1,?,i,-25.0%,i
CC1CCC2(CCC(=O)N2CCCOC(=O)NC(C)(C)C)CC1 (configuration not stated),.,.,.,i
CCOC(=O)C1CCCCN1S(=O)(=O)c1ccc2c(c1)CC(C)N2C(=O)C1CCC1 (configuration not stated),24.3%,.,9.9%,25.1µM*
Cc1cccc(C)c1N1C(=O)c2cccc([N+](=O)[O-])c2C1=O,?,i,1.5%,.
Cc1nc(N2CCN(c3ccccc3)CC2)nc2c1C(=O)CC(C)C2 (configuration not stated),?,i,4.4%,i
CCC(C)c1ccc(NC(=O)c2c([N+](=O)[O-])cnn2CC)cc1 (configuration not stated),20µM*,i,17.3%,i
CC(C)CCNC(=O)CSc1nc2c(c(=O)[nH]1)CCC2,.,.,.,i
Clc1ccc(-c2nc3c4ccccc4ccn3c2Cc2cccc(Cl)c2)cc1,5.8%,i,9.2%,i
CCC[C@H]1[C@@H](NC(=O)C2CCCCC2)CC[C@@]23CCCN2C(=O)CCC[C@@H]13,.,.,.,i
SMILES,TDP-43 yeast inh,Abeta rescue,aSyn rescue,FUS yeast rescue
O=C(C1COc2ccccc2O1)N1CCOCC1 (configuration not stated),-19.4%,i,-2.8%,?
Cc1cc(C)nc(Nc2nc3ccccc3s2)n1,24.3%,i,0.3%,i
Cc1ccc(-c2cc(-c3nnc(SCC(=O)Nc4nccs4)n3N)[nH]n2)cc1,.,.,.,i
O=S(=O)(c1ccccc1)c1nc(NCc2ccccc2)sc1Cl,20µM*,i,-1.2%,.
CC(=O)c1ccc(N2CCN(C(=O)Nc3ccc(C(C)C)cc3)CC2)cc1,17.8µM*!,i,-23.2%,i
CN(C)c1nc(OCCNC(=O)COc2ccc(Cl)cc2Cl)nc(N(C)C)n1,14.1µM*,i,0.4%,i
N#C/C(=C\c1ccc(Cl)cc1)C(=O)Nc1cccnc1,0.0%[1.82 µM],12.6µM*,-11.5%,i
CCc1ccc(C(=O)c2cn(CC(=O)Nc3cc(OC)ccc3OC)c3nc(C)ccc3c2=O)cc1,-26.3%,i,.,35.5µM*
COc1ccc(C2=CC(=O)C[C@H](c3ccc(F)cc3)C2)c(OC)c1,22.4µM*,i,5.7%,?
CC1CCCCN1C(=O)CSc1c2c(nc3cc(Cl)ccc13)CCCC2 (configuration not stated),2.8%,i,.,i
CCc1ccc2occ(CC(=O)NCc3ccccc3)c2c1,11.2µM*,i,.,i
CC1(C)CC(=O)C2=C(C1)NC(Nc1nc3ccccc3o1)=NC2c1cccc(F)c1 (configuration not stated),.,.,-6.5%,.
Cc1ccc(-n2nnnc2-c2cccc(C)c2)cc1,20µM*,i,0.0%,i
O=S1(=O)C=C(Sc2nnc(-c3ccccc3)o2)c2ccccc21,8.91µM*,i,-13.4%,i
CC(C)N1CCCCC(NC(=O)c2ccc(Cl)cc2Cl)C1=O (configuration not stated),.,.,.,i
CCn1ncc(Br)c1C(=O)Nc1ccccc1C(=O)OC,14.1µM*,i,-7.1%,i
Nc1ccccc1SCC(O)Cn1ccc2ccccc21 (configuration not stated),17.8µM*,i,?,i
Cc1[nH]n(C(N)=S)c(=O)c1N=Nc1ccc(S(=O)(=O)N2CCCCCC2)cc1,3.98µM*,i,1.9%,i
Nc1nc(Cl)cc(N2CCC(c3cc(-c4ccc(Cl)cc4Cl)n[nH]3)CC2)n1,-51.4%,i,17.3%,12.6µM*
COC(=O)[C@]12C[C@H](CC(=O)NCC34CC5CC(CC(C5)C3)C4)C(=O)N(CCC3=CCCCC3)C1=C[C@H](C1CCCC1)O[C@@H]2C,.,.,.,i
CCNC(=O)c1cnc2sc(N3CCC(C)CC3)nn2c1=O,-3.8%,i,.,i
COc1ccc(Cl)cc1NC(=O)COC(=O)c1c(-c2ccccc2)noc1C,12.6µM*,?,17.6%,i
CC(=O)N1N=C(c2cccc([N+](=O)[O-])c2)OC1c1cccc(Br)c1 (configuration not stated),19.0%,i,-5.5%,i
CCOC(=O)c1sc2nc3c(cc2c1N)COC(C)(CC)C3 (configuration not stated),11.2µM*,i,.,i
C=CCN1C(=O)[C@H](CC(=O)NCC2CCCCC2)[C@@]2(C(=O)OCC)CCCC=C12,.,.,.,i
CC(=O)Nc1cccc(C(=O)OCc2ccc([N+](=O)[O-])cc2)c1,?,i,-0.9%,i
CCOc1ccc(C2=Nn3c(CC)nnc3SC2)cc1,17.8µM*,i,2.2%,i
CC(C)c1ccc(NC(=O)CSC2=Nc3ccccc3C3=NC(CCC(=O)NC4CCCCC4)C(=O)N23)cc1 (configuration not stated),18.8%,i,.,i
O=S(=O)(CCSc1nc2ccccc2s1)c1nc2ccccc2s1,2.51µM*,i,-54.2%,i
